The list is not random: actives were taken first. Their share in the collection is about 1.5%.
gsp antagonist: qHTS for Antagonists of gsp, the Etiologic Mutation Responsible for Fibrous Dysplasia/McCune-Albright Syndrome: qHTS; gsp-mutant cells, cAMP HTRF, 30 min; Potency, µM (highest dose often 76.9 µM), inactives show at the highest dose activity change, negative = inhibition, hits mostly inhibitors; 340,000 compounds, 0.4% hits; AID 624288, 2012; calls by dose curve; cell line not stated here;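 also: intracellular cAMP measured with PDE inhibitor Ro 20-1724 present during compound exposure; potency is read from the fitted curve at half-maximal effect; % is scaled to controls: 0 for no effect and ±100 for the full control effect; nearly all actives have a fitted effect of over 65% in size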
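HTRF cAMP measurement after 30 min RT detection following 30 min, 37C compound treatment alongside […] (added as 300 uM solution) in G418-selected cells seeded at 2000/well and grown 16–24 h.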
gsp ag: qHTS for Agonist of gsp, the Etiologic Mutation Responsible for Fibrous Dysplasia/McCune-Albright Syndrome: qHTS | gsp mutant cells, cAMP HTRF, 30 min | Potency, µM (series often up to 76.9 µM), inactives show at the highest dose activation (cAMP increase), hits mostly activators | 340,000 compounds, 0.13% hits | AID 624287, 2012; active = well fitted activation curve with a large enough effect; inconclusive = small, poorly fitted or top-dose-only effect, or another doubt; inactive = no such curve, though single readings can be large or run the other way; cell line not stated here;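 also: phosphodiesterase inhibitor Ro 20-1724 added with compounds to block cAMP breakdown; potency is read from the fitted curve at half-maximal effect; nearly all actives have a fitted effect of over 60% in size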
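Cells stably selected in G418 were plated at 2000/well, grown 16-24 hr, then given compounds in DMSO with the PDE inhibitor […] (300 uM solution added) for 30 min at 37C; cAMP was read by HTRF.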
BRCA1 expr up: qHTS Assay to Identify Small Molecule Activators of BRCA1 Expression; MCF7-BRCA1-FFLuc reporter, luminescence, 48 h; response scale: scaled: vehicle 0%, 10 µM genistein 100%; Potency, µM (highest dose often 46.1 µM), inactives show top-dose activation, usual class: activators; 380,000 compounds, 1.1% hits; also: potency is read from the fitted curve at half-maximal effect; nearly all actives have a fitted effect of over 80% in size
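Reporter cells (MCF7, BRCA1 promoter-firefly luciferase) received library compounds across a concentration series for 48 h. End-point luminescence was measured and concentration-effect curves derived after normalization.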
mIDH1 inhibitor: qHTS for Inhibitors of mutant isocitrate dehydrogenase 1 (IDH1): qHTS; AID 602179, 2012; IDH1-R132H enzyme, NADPH consumption, diaphorase/resazurin fluorescence; 390,000 compounds, 0.093% hits; Potency, µM (highest dose often 76.6 µM), for inactives: at the top dose activity change, negative = inhibition, most hits filed as inhibitors; Isocitrate dehydrogenase [NADP] cytoplasmic (Homo sapiens), O75874; also: potency is read from the fitted curve at half-maximal effect; % is scaled to controls: 0 for no effect and ±100 for the full control effect; nearly all actives have a fitted effect of over 65% in size
Target sequence (O75874 whole entry R132H, stated change not applied): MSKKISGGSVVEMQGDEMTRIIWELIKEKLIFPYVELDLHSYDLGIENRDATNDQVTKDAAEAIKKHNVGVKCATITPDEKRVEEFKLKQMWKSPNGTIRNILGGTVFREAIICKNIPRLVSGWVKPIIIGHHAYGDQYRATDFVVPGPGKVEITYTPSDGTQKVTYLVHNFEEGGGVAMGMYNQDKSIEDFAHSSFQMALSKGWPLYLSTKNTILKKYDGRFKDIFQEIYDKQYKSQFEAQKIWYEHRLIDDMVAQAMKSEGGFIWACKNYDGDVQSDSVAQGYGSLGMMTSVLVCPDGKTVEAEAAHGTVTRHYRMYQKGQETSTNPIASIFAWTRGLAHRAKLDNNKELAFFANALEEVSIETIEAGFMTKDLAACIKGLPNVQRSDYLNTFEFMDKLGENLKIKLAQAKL
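IDH1-R132H (0.5 ug/mL) preincubated 30 min with compound, then NADPH (0.016 mM) and alpha-KG (2 mM) added; 80 min at RT, pH 7.5. Remaining NADPH coupled via diaphorase/resazurin to fluorescence (540/590 nm); concentration-response curves normalized to no-enzyme control.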
IL-2 act: qHTS of IL-2 Activators | 360,000 compounds, 0.065% hits | IL-2 activation reporter assay, cell-based qHTS; stimulated with anti-CD3/CD4/CD28 beads; in transgenic mouse T cells | activation, % (series mostly up to about 46 µM); in the data active = activation above about 50%; inconclusive = mostly about 30% to 49%; also: 0% is about no effect
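First, unstimulated transgenic mouse T cells were exposed to compound for 60 min. Next, anti-CD3/anti-CD4-coated beads with anti-CD28 were added. Finally, after 18 h at 37 degrees C, EGFP and DsRed were imaged.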
* = called active by the depositor; ? = inconclusive; / = no result given; [ ] = dose if it differs, or a comment. Unless noted, calls follow the shape of the dose curve; as a rule, active = well fitted curve in the direction sought with a large enough effect; inconclusive = small, poorly fitted or top-dose-only effect, or another doubt; inactive = no such curve, though single readings can be large; an effect the other way counts as inactive or inconclusive.

SMILES	gsp antagonist	gsp ag	BRCA1 expr up	mIDH1 inhibitor	IL-2 act
COCC1CCN(C(=O)c2cc(COc3cccc4cnccc34)on2)CC1	-22.2%	35.6%	4.0%	0.6%	-5.0
COC(=O)c1cc(Br)c(=O)n(-c2nccs2)c1	12.3%	14.1µM*	-35.3%	0.5%	-0.8
c1ccc(-c2ccc(OCCCn3cncn3)cc2)cc1	-2.6%	4.8%	11.2µM*	0.7%	0.0
Cc1cc(C(=O)NCc2csc(-c3ccccc3)n2)no1	8.0%	20.0%	10µM*	-9.1%	-3.1
COc1ccc(N2C(=O)c3ccccc3NC2(C)C)cc1	7.7%	?	10µM*	-6.4%	-2.6
O=C1c2ccccc2C(=O)N1CCc1c[nH]c2ccccc12	-20.7%	3.3%	2.24µM*	1.1%	-0.5
OC(c1ccccc1)c1nc(/C=C/c2ccccc2)cs1 (configuration not stated)	/	/	10µM*	/	0.5
COc1cc(CNC(=O)CSCc2nc3cccnc3n2C2CCCCC2)cc(OC)c1OC	/	/	/	19.0%	/
Cc1cc(/C=C2/C(=O)N(C)C(=S)N2C)c(C)n1C1CC1	-4.0%	4.3%	11.2µM*	-0.2%	2.1
CCOc1ccc(S(=O)(=O)Nc2ccccc2SC)c2cccnc12	12.6µM*	-16.4%	-30.3%	5.1%	0.6
O=C(COc1ccccc1[N+](=O)[O-])Nc1ccc2c(c1)CCC2	?	-12.4%	10µM*	5.1%	-0.1
C=C1C=C(C)n2ncc(C(=O)Nc3ccccc3C(=O)OC)c2N1	/	/	-18.9%	/	/
Oc1cccc(-c2nc3ncccn3c2Nc2cccc(C(F)(F)F)c2)c1	/	/	-44.3%	-6.9%	/
CCN(C(=O)CSc1nnc(Nc2ccccc2)s1)C1CCS(=O)(=O)C1 (configuration not stated)	0.2%	-19.7%	22.6%	-11.0%	-1.3
CC(=O)N1N=C(c2ccc(Cl)cc2)CC1c1ccco1 (configuration not stated)	-1.4%	-1.2%	51.6%	-1.3%	-0.2
COC(/C(=N/O)c1ccc(Cl)cc1)c1ccccc1 (configuration not stated)	-16.0%	10.1%	-16.2%	6.7%	0.1
COc1ccc(NC(=O)C2CC(=O)N(Cc3ccco3)C2)cc1Cl (configuration not stated)	-2.8%	-2.3%	10.8%	-4.2%	3.3
O=C(NCCc1ccc(Cl)cc1)c1ccc(CS(=O)(=O)c2ccc(Cl)cc2)o1	/	/	/	-11.6%	/
COC(=O)[C@@]12C[C@@H](CC(=O)NCC3CCCCC3)C(=O)N(CCc3ccc(OC)c(OC)c3)C1=CCC(C)(C)C2	/	/	/	/	1.2
O=C(Cn1cc(SCc2ccccc2Cl)c2ccccc21)N1CCOCC1	?	-3.6%	11.2µM*	1.2%	0.2
Clc1ccccc1CSc1cc2c(nn1)-c1ccccc1CC2	-7.4%	1.4%	3.98µM*	-4.8%	-1.0
Cc1ccc(SCc2cn3ccccc3n2)cc1	3.6%	2.6%[15.4 µM]	?	3.1%	3.7
CCN(CC(=O)Nc1ccc2c(c1)OCCO2)C(=O)c1ccc(C(F)(F)F)cc1	-7.7%	1.6%	12.3%	-0.7%	-0.3
COc1cc2c(NC3CCN(C(C)C)CC3)nc(N3CCCN(C)CC3)nc2cc1OCCCN1CCCC1	/	/	-61.2%	/	/
Fc1ccc(/C=C/c2nnc(-c3cccs3)o2)cc1	-1.2%	11.3%	2µM*	7.3%	2.3
SMILES	gsp antagonist	gsp ag	BRCA1 expr up	mIDH1 inhibitor	IL-2 act
Nc1ccc(CCCC(=O)NCc2cccnc2)cc1	/	-0.1%	43.1%	6.1%	0.1
N=c1nc(-c2ccccc2)n(-c2ccccc2)s1	/	/	27.1%	/	/
COc1cc(NC(=O)c2ccc3snnc3c2)cc(OC)c1	-7.8%	-2.0%	11.2µM*	3.3%	-0.5
COc1ccc(NC(=S)N2CCN(C(c3ccccc3)c3ccccc3)CC2)cc1OC	?	2.1%	-30.1%	-0.7%	-0.3
O=C(Oc1ccc(C(=S)N2CCCCC2)cc1)c1ccccc1F	7.3%	-88.0%	16.1%	-5.4%	-2.2
CC1CCc2c(sc(NC(=O)CSc3nnc(-c4ccccc4)o3)c2C#N)C1 (configuration not stated)	-1.1%	13.4%	1.7%	-0.5%	0.1
CC(C)(C)OC(=O)CNC(=O)c1[nH]cnc1C(=O)NCCCCCN	13.6%	-190.3%	1.4%	-1.3%	0.6
COc1cc2nc(NC3CCN(Cc4ccccc4)CC3)nc(N3CCCN(C)CC3)c2cc1OC	/	/	-34.7%	/	/
COc1ccccc1OCc1cc(C(=O)N2CCCC(OCc3cccnc3)C2)no1 (configuration not stated)	3.4%	-33.7%	7.08µM*	2.8%	-2.4
COc1ccc2cc3cc(C(=O)N4CC(C)CC(C)C4)oc3nc2c1 (configuration not stated)	?	-3.6%	10µM*	4.8%	-2.9
O=S(=O)(/N=S1\CC=CCN1S(=O)(=O)c1ccccc1)c1ccccc1 (configuration not stated)	50.1µM*	25.5%	2.2%	-16.1%	-0.9
O=C(O)c1ccc(N=Nc2c(O)[nH]c3cc(Cl)ccc23)cc1	?	0.8%	5.2%	6.7%	0.0
Cc1nn(-c2ccc(N3CCCCC3)nn2)c(C)c1CCC(=O)Nc1ccc(F)c(F)c1	-16.1%	2.8%	2.24µM*	3.4%	-1.1
Cn1nc(-c2ccc(OCC(=O)Nc3ccccc3)cc2)c2ccccc2c1=O	?	24.8%	-4.9%[1.84 µM]	2.6%	-2.9
NNC(=O)c1cc(NS(=O)(=O)c2cccs2)cc(NS(=O)(=O)c2cccs2)c1	3.5%	-20.3%	6.3%	-3.9%	-3.1
COc1cc(/C=C2/C(=O)c3cccc([N+](=O)[O-])c3C2=O)c(Br)cc1O	35.5µM*	20.4%	-14.6%	3.1%	-1.5
O=C(O)c1cccc2c1C(=O)N(CC1CCCO1)C2 (configuration not stated)	-5.0%	8.3%[15.4 µM]	1.1%	1.4%	0.6
COc1cc(/C=C2/SC(=S)N(CC(=O)Nc3cccnc3)C2=O)cc(OC)c1OC	-27.8%	-5.8%	3.1%	-1.8%	123.5*
COC(=O)c1ccc(NC(=O)CN(c2ccc(OC)cc2)S(C)(=O)=O)cc1	3.7%	41.9%	11.2µM*	0.0%	2.7
O=C(NN=C1C2CC3CC(C2)CC1C3)c1ccncc1	3.0%	?	1.2%	14.6%	0.1
COc1cnn(-c2ccc(C)cc2)c(=O)c1SCc1ccccc1	31.6µM*	?	57.7%	5.6%	0.6
CCOCCn1ccc2c(OCC(=O)Nc3cc(OC)ccc3OC)cccc2c1=O	15.8µM*	8.9%[15.4 µM]	-20.2%	-1.2%	-0.8

Source: PubChem BioAssay (National Center for Advancing Translational Sciences (NCATS))
